The results in this text go back to the supplement of paper PMC3334620.

In all, about 33,000 sequences were measured (“E-score (-0.5 to 0.5)”: median about -0.032, highest 2% from about 0.36 on). The full list was thinned out, with the highest values kept by preference.

The experiment addresses T1, Sko1 (UniProt Q02100).
T1 sequence: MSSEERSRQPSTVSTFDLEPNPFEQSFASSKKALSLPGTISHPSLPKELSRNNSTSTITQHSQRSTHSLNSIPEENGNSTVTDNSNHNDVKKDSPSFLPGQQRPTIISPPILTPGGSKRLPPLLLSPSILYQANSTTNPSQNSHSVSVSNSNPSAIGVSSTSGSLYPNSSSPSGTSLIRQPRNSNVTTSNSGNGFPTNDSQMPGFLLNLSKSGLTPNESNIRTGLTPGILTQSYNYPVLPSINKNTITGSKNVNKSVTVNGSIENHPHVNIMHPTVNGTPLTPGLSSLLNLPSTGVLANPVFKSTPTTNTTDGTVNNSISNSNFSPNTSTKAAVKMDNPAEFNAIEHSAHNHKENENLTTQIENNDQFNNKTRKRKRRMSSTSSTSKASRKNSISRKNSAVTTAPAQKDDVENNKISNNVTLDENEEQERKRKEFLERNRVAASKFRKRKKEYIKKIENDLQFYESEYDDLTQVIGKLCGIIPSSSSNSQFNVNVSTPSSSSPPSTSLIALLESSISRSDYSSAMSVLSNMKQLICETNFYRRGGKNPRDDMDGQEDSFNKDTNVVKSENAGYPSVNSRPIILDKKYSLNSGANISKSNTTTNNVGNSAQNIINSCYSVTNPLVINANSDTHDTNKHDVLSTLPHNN
Description: PBM E-score (8-mer binding enrichment) (E-score (-0.5 to 0.5)); higher = stronger / more preferred TF binding. To be noted: protein concentration: 200 nM; construct: GST-full length. In a few lines:
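Yeast transcription factors carrying a GST tag, as full-length proteins or DNA-binding domains, were produced by PURExpress in vitro transcription/translation. About 100-200 nM protein was applied to universal all-10-mer Agilent arrays, double-stranded by primer extension on fresh or once-stripped slides. Bound protein was detected with fluorescent anti-GST, and scans were normalised with masliner. The Universal PBM Analysis Suite gave each ungapped eight-base word, pooled with its reverse complement, an E-score, a modified Wilcoxon-Mann-Whitney statistic.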
Turning to ACTACGTG, the “PBM E-score” value is 0.415.
Take ATGCTAAT: the “PBM E-score” value is 0.209.
With AGACGTAC the figure was 0.395.
Take AATTAGGT: the “PBM E-score” value was 0.26.
Take ATCTAGAG: the “PBM E-score” value is -0.0987.
Turning to ATATGCCA, the “PBM E-score” value worked out at -0.0891.
In the case of GCAAAGAC, the “PBM E-score” value was 0.00382.
As for GTGCCAAA, the “PBM E-score” value amounted to -0.0151.
In the case of GCGTCACA, the “PBM E-score” value came out at 0.406.
On to CTGCCCGC, for which the “PBM E-score” value was -0.0733.
Then CTGGTGGA, with -0.185.
Then ACGTTTCC, with 0.294; and CACGTAGC, with 0.364; and AGTAGGAA, with -0.0265.
In the case of ATGAAGGA, the “PBM E-score” value was 0.0878.
Then ACGTGTAC, with 0.409; and ACGGTTCA, with -0.126; and CACACGCG, with 0.104.
With CTTACGTA the figure was 0.489; with GCGTAACA, 0.317.
Regarding ACCCACGC, the “PBM E-score” value was found to be -0.0576.
With AATTACGT the figure was 0.492; with CCGCGTCA, 0.377; with AGACGTTC, 0.125.
Regarding CCGTAAAA, the “PBM E-score” value was 0.053.
Turning to CCGCCCTC, the “PBM E-score” value was -0.23.
Regarding CCAACGCA, the “PBM E-score” value was 0.117.
With GTAGCGGA the figure was -0.0973.
Then GTAGGGGA, with -0.186; and CCGTGTTA, with -0.0886; and CTCGTAGC, with -0.0204.
With CTCGTAAC the figure was 0.253; with TACGTGCA, 0.423; with ATAATAGG, 0.114.
For GCTAGAGA, the “PBM E-score” value was determined as -0.0277.
Then AGCTTTGG, with -0.172.
With GCTCGTAA the figure was 0.231; with GACGTCTC, 0.384; with ACGTCTAC, 0.368.
With ATGTGACA the figure was 0.169; with CCGTAAGC, -0.0492.
On to CACCTTCG, for which the “PBM E-score” value amounted to -0.136.
With CATCTCGC the figure was -0.129.
On to AACTACGC, for which the “PBM E-score” value came out at 0.305.
As for CAGGCCCC, the “PBM E-score” value was -0.271.
In the case of ACACGTCG, the “PBM E-score” value was 0.335.
Regarding ACGTCGGC, the “PBM E-score” value amounted to 0.348.
With ATGTCGGC the figure was -0.12; with ATACCTGC, -0.102.
Consider ATTATGTC, for which the “PBM E-score” value was found to be 0.336.
Regarding CGTTTAAA, the “PBM E-score” value is 0.277.
With GACGCGTA the figure was 0.388.
Then CTGACATC, with 0.21; and CCGTTATA, with 0.0635; and ATTATGTA, with 0.398.
Regarding GTACATAA, the “PBM E-score” value is 0.306.
Then CATATTAG, with 0.203; and AGCTCAAA, with 0.0839.
With ACATCACA the figure was 0.313; with AAGTATCT, 0.0671.
Consider GTCTGGGA, for which the “PBM E-score” value was -0.133.
With CCAACGTC the figure was 0.236; with ATTGTTGC, 0.236.
AATACGCA: the “PBM E-score” value was determined as 0.407.
Regarding AAACAATC, the “PBM E-score” value is 0.0366.
Then TAACGCAA, with 0.312; and CGAGCCTC, with -0.324; and CTTACGAA, with 0.275.
For the sequence AACGTTAA, the “PBM E-score” value was 0.243.
With CGGCATGA the figure was 0.11; with CCCACGGC, -0.145; with GCGATGAC, 0.374.
Consider CTTTGGGA, for which the “PBM E-score” value was -0.187.
In the case of AGCGCTGC, the “PBM E-score” value is -0.167.
As to GATATGAC, the “PBM E-score” value was 0.326.
For the sequence CCTCATAG, the “PBM E-score” value amounted to 0.1.
For the sequence CCCGACGC, the “PBM E-score” value is -0.148.
Then AACTAATT, with 0.182.
Then AAATTCGT, with 0.339; and GCACAGGC, with -0.115.
With AGGTACCT the figure was -0.19.
With AGCGCGAT, the “PBM E-score” value was -0.0488.
For CTTCTACC, the “PBM E-score” value was -0.3.
For the sequence CCGCAATC, the “PBM E-score” value came out at -0.102.
Then GGTCAGAC, with -0.241; and CGTATGAC, with 0.445.
